Data published in the supplement of paper PMC12350171.
Structures can show the parent of a compound that is named as a salt. Values without a mark were called inactive.

Legend:
Conditions in all cases: 20 µM
[1] = tested on: Salmonella enterica typhimurium; test: growth AUC normalised to DMSO control (fraction of control); higher = less growth inhibition, active = hit call of the paper
How it was run: (§1)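 After two anaerobic passages, pathogens were added at a starting OD578 of 0.01 to pre-reduced mGAM plates holding compound at 20 μM with 1% DMSO; hemin and NAD were supplemented for Haemophilus parainfluenzae. Sealed with breathable membranes, plates were read at OD578 hourly for 24 h, in three biological replicates. The trapezoidal rule, applied up to the exponential-to-stationary transition, gave the growth-curve AUC, which was normalised to DMSO controls on the same plate.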

Shigella flexneri = test: as above
How it was run: as §1

Vibrio cholerae = test: as above
How it was run: as §1

[2] = tested on: Yersinia pseudotuberculosis; test: as above
How it was run: as §1

P. vulgatus RND KO = test: growth AUC normalised to DMSO control (median) (fraction of control); higher = less growth inhibition, active = hit call of the paper
How it was run: (§2)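 In 96-well plates of mGAM seeded at OD578 0.01, strains that had been passaged twice overnight without oxygen were exposed to approved-drug library compounds at 20 μM with 1% DMSO. Hourly OD578 readings were taken for 24 h in an anaerobic incubator. The trapezoidal-rule area under the curve, with curves truncated at entry into stationary phase, was expressed relative to same-plate vehicle wells as the median of three biological replicates.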

P. vulgatus WT = test: as above
How it was run: as §2

[3] = tested on: S. enterica typhimurium WT; test: as above
How it was run: as §2

[4] = tested on: S. enterica typhimurium tolC KO; test: as above
How it was run: as §2
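For growth AUC normalised to DMSO control (median) in this document: active when median AUC fell below 0.1.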

| SMILES | growth AUC normalised to DMSO control [1] | growth AUC normalised to DMSO control (Shigella flexneri) | growth AUC normalised to DMSO control (Vibrio cholerae) | growth AUC normalised to DMSO control [2] | growth AUC normalised to DMSO control (P. vulgatus RND KO) | growth AUC normalised to DMSO control (P. vulgatus WT) | growth AUC normalised to DMSO control [3] | growth AUC normalised to DMSO control [4] |
| --- | --- | --- | --- | --- | --- | --- | --- | --- |
| Cc1cccc(C)c1NC(=O)CN1CCN(CCCC(c2ccc(F)cc2)c2ccc(F)cc2)CC1 [Lidoflazine] | 1.01 | 1.02 | 1.01 | 1.02 | 1.04 | 1.04 | 1.01 | 0.938 |
| CC(C)NC[C@H](O)COc1ccc(CC(N)=O)cc1 [(S,-) Atenolol] | 0.988 | 0.972 | 0.996 | 1.02 | 0.985 | 0.963 | 0.987 | 0.989 |
| CN[C@@H]1[C@H](O[C@H]2[C@H](O[C@H]3[C@H](O)[C@@H](O)[C@H](NC(=N)N)[C@@H](O)[C@@H]3NC(=N)N)O[C@@H](C)[C@]2(O)CO)O[C@@H](CO)[C@H](O)[C@H]1O [Dihydrostreptomycin sulfate] | 0.994 | 1.01 | 1.02 | 0.973 | 0.999 | 1.02 | 0.992 | 0.989 |
| CCCc1cc(=O)[nH]c(=S)[nH]1 [Propylthiouracil] | 0.987 | 0.991 | 1 | 0.993 | 1.02 | 1.05 | 1.01 | 0.996 |
| CC(=O)OCC(=O)[C@@]1(OC(C)=O)[C@@H](C)C[C@H]2[C@@H]3C[C@H](F)C4=CC(=O)C=C[C@]4(C)[C@@]3(F)[C@@H](O)C[C@@]21C [Diflorasone Diacetate] | 1 | 0.977 | 1.01 | 1.01 | 1 | 1.03 | 0.997 | 1 |
| CC(=O)OC(C)C[N+](C)(C)C (stereo not given) [Methacholine chloride] | 0.992 | 0.939 | 0.99 | 0.983 | 0.991 | 1 | 0.991 | 1 |
| CC(C)NCC(O)c1ccc(O)c(O)c1 (single isomer, unassigned; (+)) [(+) Isoproterenol-(+)-bitartrate salt] | 1.02 | 1.02 | 1.03 | 0.913 | 1.01 | 1.03 | 1.01 | 0.984 |
| COc1ccc2cc(CCC(C)=O)ccc2c1 [Nabumetone] | 1.03 | 0.998 | 0.929 | 0.999 | 0.99 | 1 | 1 | 0.963 |
| CC1=Nc2ccc(Cl)cc2S(=O)(=O)N1 [Diazoxide] | 1.01 | 1.03 | 1.02 | 0.999 | 1.04 | 1.01 | 1.01 | 0.989 |
| O=C(O)/C=C/c1ccc(Cn2ccnc2)cc1 [Ozagrel hydrochloride] | 1.02 | 1.02 | 0.995 | 1.01 | 1.02 | 1.05 | 1 | 1 |
| CCN(CC)CCOC(=O)C1(C2CCCCC2)CCCCC1 [Dicyclomine hydrochloride] | 0.935 | 0.978 | 0.889 | 0.98 | 1 | 1.02 | 0.999 | 0.933 |
| NCCCC[C@H](N[C@@H](CCc1ccccc1)C(=O)O)C(=O)N1CCC[C@H]1C(=O)O [Lisinopril] | 1.01 | 1.02 | 1.04 | 1.01 | 1.05 | 1.04 | 1.01 | 0.997 |
| CC(=O)Nc1c(I)c(C(=O)N[C@H]2C(O)O[C@H](CO)[C@@H](O)[C@@H]2O)c(I)c(N(C)C(C)=O)c1I (stereo not given in full) [Metrizamide] | 1.01 | 0.985 | 0.988 | 1.01 | 1 | 1.01 | 1.02 | 1.01 |
| C/C(=C(\CCOP(=O)(O)O)SC(=O)c1ccccc1)N(C=O)Cc1cnc(C)nc1N [Benfotiamine] | 0.997 | 0.982 | 0.996 | 0.988 | 1.02 | 1.03 | 1.01 | 0.999 |
| CC(C(=O)O)c1ccc(N2Cc3ccccc3C2=O)cc1 (stereo not given) [Indoprofen] | 0.992 | 1.01 | 1.03 | 1.01 | 0.975 | 0.971 | 0.993 | 0.997 |
| NS(=O)(=O)c1cc2c(cc1Cl)NC(C(Cl)Cl)NS2(=O)=O (stereo not given) [Trichlormethiazide] | 0.974 | 1.04 | 0.957 | 0.986 | 0.974 | 0.982 | 1.01 | 0.999 |
| Nc1ncnc2c1ncn2C1OC(COP(=O)(O)O)C(O)C1O (stereo not given) [Adenosine 5'-monophosphate monohydrate] | 0.999 | 0.986 | 0.981 | 1 | 0.977 | 0.984 | 0.992 | 0.995 |
| Cc1ccccc1C(OCCN(C)C)c1ccccc1 (stereo not given) [Orphenadrine hydrochloride] | 1 | 1.02 | 1.02 | 0.992 | 1.01 | 0.992 | 0.983 | 0.958 |
| Cc1ccc(C(=O)c2ccc(CC(=O)O)n2C)cc1 [Tolmetin sodium salt dihydrate] | 0.984 | 1.04 | 1.05 | 1.01 | 0.983 | 0.985 | 0.999 | 1 |
| c1ccc2[nH]c(-c3cscn3)nc2c1 [Tiabendazole] | 0.97 | 0.954 | 0.956 | 0.975 | 0.971 | 0.971 | 1 | 0.995 |
| Cc1c(C)c2c(c(C)c1O)CCC(C)(COc1ccc(CC3SC(=O)NC3=O)cc1)O2 (stereo not given) [Troglitazone] | 0.992 | 0.97 | 0.986 | 0.974 | 0.839 | 0.892 | 0.997 | 0.97 |
| COc1cc(N)c(Cl)cc1C(=O)NC1CCN(Cc2ccccc2)CC1 [Clebopride maleate] | 0.996 | 0.998 | 0.995 | 1 | 0.987 | 0.999 | 0.998 | 1 |
| NS(=O)(=O)Cc1noc2ccccc12 [Zonisamide] | 1.01 | 0.997 | 0.997 | 1 | 1 | 1 | 0.998 | 1.01 |
| C[C@H](O)C(=O)Nc1c(I)c(C(=O)NC(CO)CO)c(I)c(C(=O)NC(CO)CO)c1I [Iopamidol] | 1.03 | 1.08 | 1.07 | 1.03 | 1.08 | 1.08 | 1.01 | 1.01 |
| C[C@@H]1CN(c2c(F)c(N)c3c(=O)c(C(=O)O)cn(C4CC4)c3c2F)C[C@H](C)N1 [Sparfloxacin] | 0.00775 (active) | 0.047 (active) | 0.0469 (active) | 0.0357 (active) | 0.0205 (active) | 0.0159 (active) | 0.0129 (active) | 0.00501 (active) |
| COc1c(N2CCNC(C)C2)c(F)cc2c(=O)c(C(=O)O)cn(C3CC3)c12 (stereo not given) [Gatifloxacin] | 0.0102 (active) | 0.0167 (active) | 0.0355 (active) | 0.0287 (active) | 0.0163 (active) | 0.0109 (active) | 0.0104 (active) | 0.0044 (active) |
| COc1ccccc1Oc1c(NS(=O)(=O)c2ccc(C(C)(C)C)cc2)nc(-c2ncccn2)nc1OCCO [Bosentan] | 1.02 | 1.03 | 1.01 | 1.01 | 1 | 1.01 | 1.01 | 0.985 |
| Cc1ccccc1N1C(=O)c2cc(S(N)(=O)=O)c(Cl)cc2NC1C (stereo not given) [Metolazone] | 0.994 | 0.984 | 0.996 | 0.991 | 0.99 | 1 | 1.02 | 0.997 |
| CCC1=C(C)CN(C(=O)NCCc2ccc(S(=O)(=O)NC(=O)N[C@H]3CC[C@H](C)CC3)cc2)C1=O [Glimepiride] | 1.02 | 1.01 | 1.02 | 1.01 | 1.03 | 1.01 | 1.03 | 0.993 |
| CNCCC(Oc1ccccc1OC)c1ccccc1 (stereo not given) [Nisoxetine hydrochloride] | 0.949 | 1.02 | 1 | 0.993 | 1.01 | 1 | 0.957 | 0.91 |
